# DT40 TDP1 CPT: growth inhibition of DT40 Tdp1-/-;hTDP1 cells with camptothecin (screen for TDP1 inhibitors); Potency, µM (series often up to 46.2 µM), for inactives: at the top dose activity change, negative = growth inhibition, hits mostly inhibitors; 420,000 tested, 12% active; chicken DT40 Tdp1-/-;hTDP1 cells + 20 nM CPT, ATP luminescence, 48 h; further: potency means the concentration at half of the fitted maximal effect; on the % scale 0 is the no-effect control and ±100 the full control effect; nearly all actives have a fitted effect of over 55% in size
#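 Cell growth measured by CellTiter-Glo luminescence after a minimum 48 h, 37 C compound exposure with 20 nM CPT in Tdp1-knockout DT40 cells stably expressing hTDP1, seeded 400/well; qHTS titration format.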
# TDP1 cell noCPT: qHTS for Inhibitors of human tyrosyl-DNA phosphodiesterase 1 (TDP1): qHTS in cells in absence of CPT | DT40 Tdp1-/- hTDP1 cells, no CPT, ATP luminescence, 48 h | Potency, µM (highest dose often 46.2 µM), without a hit: top-dose activity change, negative = growth inhibition, most hits filed as inhibitors | 420,000 tested, 15% active | AID 686978, 2013; further: potency means the concentration at half of the fitted maximal effect; on the % scale 0 is the no-effect control and ±100 the full control effect; nearly all actives have a fitted effect of over 55% in size
#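 DT40 Tdp1-/-;hTDP1 cells, no CPT (DMSO vehicle only), 400 cells/well; compounds pin-transferred; ≥48 hr, 37 °C; CellTiter-Glo 30 min RT dark, luminescence read.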
# D3 ag: agonists of human D3 dopamine receptor; D3R DiscoveRx beta-arrestin cells, luminescence, 90 min; max activation, %; 410,000 tested, 0.58% active; in the data active means max activation above about 30%; further: 0% is about no effect
# Target sequence (P35462 whole entry, looked up): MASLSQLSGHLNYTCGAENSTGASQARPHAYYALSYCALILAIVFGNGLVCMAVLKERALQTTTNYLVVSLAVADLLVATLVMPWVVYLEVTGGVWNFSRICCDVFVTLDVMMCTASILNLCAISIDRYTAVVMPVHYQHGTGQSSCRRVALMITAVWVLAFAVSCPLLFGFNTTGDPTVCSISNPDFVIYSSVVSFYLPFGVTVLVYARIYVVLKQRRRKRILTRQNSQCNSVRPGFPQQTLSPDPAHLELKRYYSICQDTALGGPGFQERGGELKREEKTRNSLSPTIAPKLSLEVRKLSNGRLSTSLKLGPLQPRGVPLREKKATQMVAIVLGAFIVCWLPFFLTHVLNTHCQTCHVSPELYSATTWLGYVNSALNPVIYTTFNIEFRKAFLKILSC
#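 Cells at 1500/well, incubated overnight, then treated with pinned compounds (dopamine as control) for 90 min at 37 degrees C. DiscoveRx reagent added for 30 - 60 minutes at room temperature; luminescence read.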
# IL-1B inflam inh: inhibitors of inflammasome signaling (IL-1 beta secretion). THP-1 LPS/ATP IL-1B secretion, AlphaLISA, 16 h; active compounds read low. activity change, % at 57.5 µM. 360,000 tested, 4.7% active. AID 743279; in the data active means activity change below about -50%; inconclusive means mostly about -30% to -49%; further: on the % scale 0 is the no-effect control and ±100 the full control effect
#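 Secreted IL-1B measured by AlphaLISA bead assay after 16 h compound exposure of THP-1 cells; compounds (final up to 57.5 uM) added 1 h before LPS (250 ng/mL) and ATP (1.25 mM) stimulation; lower signal means less secretion.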
# DRD3 antagonist: antagonists of human D3 dopamine receptor. max response, negative = inhibition, %. P35462. D3R cells, DiscoveRx beta-arrestin luminescence, antagonist mode; active compounds read low. 360,000 tested, 2.5% active; in the data active means max response below about -50%; inconclusive means no clear call, values can overlap the other calls; further: on the % scale 0 is the no-effect control and ±100 the full control effect
#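 Cells plated overnight at 1500 cells/well, then exposed to library compounds with dopamine controls for 90 minutes at 37 degrees C. DiscoveRx reagent added for 30–60 minutes at room temperature; luminescence read, quantitative HTS format.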
# ClpP mod: qHTS Assay for Activators of ClpP; ATP-dependent Clp protease proteolytic subunit (Bacillus subtilis (strain 168)), P80244; purified B. subtilis ClpP, FRET peptide cleavage, 20 min; Potency, µM (top dose mostly 57.5 µM), without a hit: at the top dose activity change, negative = active; 340,000 tested, 1.9% active; AID 651965, 2013; active means well fitted falling curve with a large enough effect; inconclusive means small, poorly fitted or top-dose-only effect; inactive means no such curve, though single readings can be large or run the other way; further: potency means the concentration at half of the fitted maximal effect; the source files actives as falling curves though it sought activators and does not explain the sign; nearly all actives have a fitted effect of over 65% in size
# Target sequence (P80244 whole entry, looked up): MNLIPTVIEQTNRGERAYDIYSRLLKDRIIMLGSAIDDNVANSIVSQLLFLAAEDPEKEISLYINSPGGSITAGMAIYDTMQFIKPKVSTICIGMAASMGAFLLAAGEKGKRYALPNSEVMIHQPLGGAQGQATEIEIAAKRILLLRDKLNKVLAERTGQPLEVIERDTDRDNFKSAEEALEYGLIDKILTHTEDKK
#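 ClpP 10 microg/mL final, pH 8 Tris/KCl buffer with BSA, glycerol, Tween-20; compound pinned in; FRET-FV substrate; RT 20 min; Ex320/Em430; ΔFRET vs ADEP 5.8 microM, DMSO, no enzyme.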
# * marks the source's active call; other numbers are inactive results; ? = inconclusive; · = no result shown. Rows were chosen to be rich in hits. Some 21% of all compounds tested hit in one or more screens of this group. Unless noted, the call rests on the fitted dose curve; in most records, active means well fitted inhibition curve with a large enough effect; inconclusive means small, poorly fitted or top-dose-only effect; inactive means flat fitted curve, though single readings scatter.
SMILES,DT40 TDP1 CPT,TDP1 cell noCPT,D3 ag,IL-1B inflam inh,DRD3 antagonist,ClpP mod
CCOC(=O)c1nn(-c2ccccc2C)c(=O)cc1OCC(=O)Nc1cccc(OC)c1,-22%,-11%,8,56,28,0%
O=C(Cc1ccc2c(c1)OCCO2)N/N=C/c1ccco1,2%,-9%,-1,-14,-17,-2%
NC(=S)NN=C1CCCCCCCCC1,?,?,-30,-8,?,-1%
CCCc1nnc(NC(=O)CCC(=O)N2CCC(Cc3ccccc3)CC2)s1,26µM*,21µM*,1,17,7,-2%
Nc1nnc(SCC(=O)NCCNC(=O)CSc2nnc(N)s2)s1,10%,0%,-7,5,10,-5%
COc1ccc(C)cc1N(C(=O)c1ccc(C#N)cc1)C1=NC(C)(C)CS1,-2%,-4%,0,2,-20,1%
COc1ccc(S(=O)(=O)N(Cc2nc(-c3ccccc3)no2)C2CCCCC2)cc1,16µM*,9.2µM*,15,·,·,1%
CCOC(=O)/C(=C/c1cn(C)c2ccccc12)NC(=O)c1ccccc1,-27%,?,6,14,-3,·
CCCCn1c(N)c(N(C)C(=O)c2ccc(OCC3CCCO3)cc2)c(=O)[nH]c1=O (stereo unspecified),1%,-4%,-4,0,-13,-7%
O=C1Nc2ccccc2N=C(c2ccccc2)c2ccccc21,-3%,-19%,-2,·,-1,·
CCOC(=O)c1cnc2ccccc2c1NCCc1ccc(OC)c(OC)c1,16µM*,10µM*,6,-14,51,-9%
O=C(NCc1ccccc1)c1cc2ccc3cccnc3c2[nH]1,?,?,-11,·,·,28%
CCn1c(=O)c2cc(C(=O)NC(C)C)sc2c2ccccc21,?,?,-2,0,0,4%
CC(C)(C)OC(=O)N1CCN(C(c2ccnc3ccccc23)c2nnnn2-c2ccc3c(c2)OCCO3)CC1 (stereo unspecified),?,16µM*,-8,6,0,-1%
O=C1C2=C(NC(=S)NC2c2ccc(Cl)cc2)NC(c2ccc(Cl)cc2)N1c1ccc(Cl)cc1 (stereo unspecified),?,?,3,-101*,16,-7%
CC1=C(C#N)C(c2cccnc2)C2=C(CC(C)(C)CC2=O)N1 (stereo unspecified),-28%,0%,3,6,24,14µM*
CCOC(=O)c1ccc(NC(=O)c2nsc3ccccc23)cc1,18µM*,?,5,·,·,17%
Cc1cc2nc(-c3cccc(NC(=O)COc4ccc(Cl)c(C)c4)c3)oc2cc1C,-28%,-16%,4,·,·,?
O=C1CC(N(CCc2ccccc2)C(=S)Nc2ccccc2)C(=O)N1c1ccc(Br)cc1 (stereo unspecified),16µM*,18µM*,1,-12,-18,-2%
CCCCCCCCCCCCN1[C@@H](CC(=O)O)c2cc(F)ccc2S1(=O)=O,?,3%,40*,52,1,2%
c1ccc(CN2C3=NCCCN3c3ccccc32)cc1,-16%,-32%,-6,-4,-7,-1%
NC(=S)N/N=C/c1cn(-c2ccccc2)nc1-c1cccnc1,12µM*,2.9µM*,1,-19,-5,-2%
Cc1cc(C(=O)N/N=C/c2cccnc2)c2ccccc2n1,?,?,1,40,0,0%
COc1ccccc1C(C[N+](=O)[O-])c1c[nH]c2ccccc12 (stereo unspecified),?,?,-6,-89*,-17,-2%
Cc1nn(-c2ccccc2)c(N)c1Sc1ccc([N+](=O)[O-])cc1,?,15µM*,1,?,-17,-2%
SMILES,DT40 TDP1 CPT,TDP1 cell noCPT,D3 ag,IL-1B inflam inh,DRD3 antagonist,ClpP mod
Cc1ccc(-c2cc(C(=O)Nc3ccc(S(=O)(=O)N4CC(C)OC(C)C4)cc3)[nH]n2)c(O)c1 (stereo unspecified),16µM*,?,-4,-22,-9,·
COc1cccc(OCc2cc(C(=O)N3CCN(c4ccccc4O)CC3)no2)c1,16µM*,13µM*,7,0,6,-3%
CCOc1ccc(CCNC(=O)c2cn(CC)c3ccc(S(=O)(=O)N4CCc5ccccc5C4)cc3c2=O)cc1OCC,18µM*,12µM*,-4,·,·,?
COc1ccccc1-c1nc(C#N)c(N2CCC(Cc3ccccc3)CC2)o1,?,18µM*,-6,-4,-28,-13%
Cc1nnc(SC(C)C(=O)N(C)C2CCCCC2)n1N (stereo unspecified),6%,13%,0,-5,8,-2%
CCc1cccc(CC)c1NC(=O)CSc1nc2ccc(N3C(=O)C4C(C3=O)[C@H]3C=C[C@@H]4C3)cc2s1 (stereo partly specified),?,8.2µM*,9,-6,-12,-1%
Cc1ccccc1-c1n[nH]c(=S)n1/N=C/C=C/c1ccco1,?,18µM*,-13,14,-12,0%
COc1ccc(C(O)c2nc(-c3ccc(N(C)C)cc3)cs2)cc1 (stereo unspecified),?,18µM*,6,-7,35,3%
Cc1cc(C)c2c(=O)cc(CSCC(=O)Nc3ccccc3Cl)[nH]c2c1,-9%,-16%,6,·,·,-4%
COc1ccc(OCc2cc(C(=O)NCC(C)(C)N3CCOCC3)no2)c(Cl)c1,23µM*,21µM*,8,1,7,2%
O=C(CSc1nc2ccccc2nc1Cc1ccccc1)N1CCc2ccccc21,-17%,-13%,-3,·,·,0%
CN(Cc1ccccc1)C(=O)c1[nH]cnc1C(=O)NCCCCCNC(=O)OC(C)(C)C,?,18µM*,-41,-3,0,-2%
Cc1ccc(NC(=O)COC(=O)c2ccc(=O)n(Cc3ccccc3)n2)cc1F,10%,-1%,5,16,0,0%
CN1/C(=C\C(=O)Nc2ccc(Cl)cc2)C(C)(C)c2ccccc21,?,?,3,-58*,13,·
CC(C)c1nc(SCC(=O)Nc2ccc(N3CCOCC3)cc2)c2ccccc2n1,15µM*,?,2,0,-17,2%
CCCCCCSc1ccc(-c2nc3ccc(Cl)cn3c2NCCCC)cc1OC,?,?,13,-15,30,-16%
COc1ccc(NC(=O)CN2C(=O)COc3ccc(S(=O)(=O)NC4CCCC4)cc32)cc1OC,-8%,-10%,-4,·,·,0%

# High-throughput results as filed in PubChem BioAssay.
